Bioassay records: PubChem BioAssay, several laboratories
TIM10 inh = inhibits growth of TIM10 yeast strain | S. cerevisiae TIM10 strain growth, BacTiter-Glo luminescence, 24 h | inhibition, % at 10 µM | actives 1.4% (n = 330,000);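 active = inhibition of 40% or more at the single tested concentration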;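 also: wild-type TIM10 isogenic control strain grown at permissive 25 °C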
tim10-1 inh = inhibits growth of tim10-1 mutant yeast | S. cerevisiae tim10-1 ts strain growth, BacTiter-Glo, 24 h | inhibition, % at 20 µM | actives 2.2% (n = 330,000) | AID 463190;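 active = inhibition of at least 40%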;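 also: mutant grown at 25 °C; 0% = DMSO wells with yeast and 100% = wells holding no yeast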
Calb FLC = C. albicans growth modulation with fluconazole; actives 0.57% (n = 300,000); C. albicans CaCi-2 (fluconazole-resistant clinical isolate) + fluconazole, Alamar Blue growth, 48 h; growth inhibition, % (no concentration beside the values);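 active = growth inhibition above about 58% in most replicates, limit read from the data, passing the limit was not always enough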;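 also: all wells also contain fluconazole at 8 µg/ml as a sub-toxic cotreatment; 0% = median of DMSO wells and 100% = median of geldanamycin control wells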
tim23-1 inh = inhibits growth of tim23-1 mutant yeast; actives 1.3% (n = 330,000); S. cerevisiae tim23-1 growth, BacTiter-Glo luminescence, 24 h; inhibition, % at 20 µM; AID 463212;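 active = growth inhibition of the mutant yeast at or above 50%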;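 also: temperature-sensitive mutant grown at 25 °C; plate controls were DMSO-treated mutant yeast for no effect and medium wells lacking yeast for full effect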
SKKanGAS inh = inhibitors of SKKanGAS S. pyogenes growth in kanamycin (SK-promoter or general growth effect) | BacTiter-Glo, 6 h | inhibition, % at 7.5 µM | actives 1.3% (n = 300,000) | AID 1662;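 active = mean replicate score, as percent of positive control median, at least 50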;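 also: strain carries kanamycin resistance gene driven by streptokinase promoter and grows in 40 µg/ml kanamycin; loss of luminescence reflects streptokinase promoter inhibition or plain growth inhibition; 0% = median of DMSO wells and 100% = positive control at its reference dose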
PfHsp90 set2 = growth inhibition of yeast expressing Plasmodium Hsp90 | S. cerevisiae expressing PfHsp90, BacTiter-Glo ATP, 48 h; yeast lacking PDR1 and PDR3 efflux regulators | inhibition, % at 9.4 µM | actives 0.32% (n = 310,000);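 active = every replicate shows inhibition above about 80%, whatever the replicate mean, limit read from the data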;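 also: 0% = DMSO neutral controls and 100% = 20 µM radicicol positive controls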
tim23-1 conf = tim23-1 yeast growth inhibition, confirmed; shares compounds with tim23-1 inh; S. cerevisiae tim23-1 growth, BacTiter-Glo luminescence, 24 h; inhibition, % at 20 µM; actives 83% (n = 4,400);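 active = inhibition above about 39% in either of two replicate wells at 20 µM, limit read from the data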;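 also: temperature-sensitive tim23-1 mutant grown at 25 °C; 0% = DMSO wells with yeast and 100% = medium wells without yeast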
Starred values were filed as active, the others as inactive. This is a sample that favours compounds with a hit; in the whole collection about 4.7% have one here.

Screening CCc1ccccc1NC(=O)C1CCN(S(C)(=O)=O)CC1 returned TIM10 inh -12.7, tim10-1 inh -15.5, Calb FLC 6.1, tim23-1 inh -18.3 and SKKanGAS inh 3.7.
For O=C(c1ccncc1)c1ccc(NS(=O)(=O)c2ccc(Br)s2)cc1 the results were TIM10 inh 0.7, tim10-1 inh 9.8, Calb FLC 21.7, tim23-1 inh -3.9, SKKanGAS inh 13.0 and PfHsp90 set2 -8.2.
For CCOc1ccccc1C(=O)Nc1ccc(-n2nncc2C(C)(C)C)cc1 the results were TIM10 inh 12.7, tim10-1 inh 19.6, Calb FLC -21.4, tim23-1 inh 5.4, SKKanGAS inh -2.7 and PfHsp90 set2 10.2.
`O=S(=O)(c1ccc(NC(=S)Nc2ccccc2)cc1)N1CCOCC1` gave TIM10 inh 4.3, tim10-1 inh 13.9, Calb FLC -2.2, tim23-1 inh 25.9, SKKanGAS inh 7.5 and PfHsp90 set2 -19.0.
CN(C(=O)COC(=O)c1cc(=O)[nH]c2ccccc12)c1ccccc1 was read as TIM10 inh -5.0, tim10-1 inh -0.4, tim23-1 inh 8.4 and PfHsp90 set2 -4.7.
`COc1ccccc1C(=O)N1c2ccccc2Sc2ccccc21` gave TIM10 inh 21.5, tim10-1 inh 17.5, Calb FLC 6.2, tim23-1 inh 45.2, SKKanGAS inh -4.8 and PfHsp90 set2 5.1.
O=C(CN(c1ccccc1F)S(=O)(=O)c1ccccc1)NC1CCCCCC1 was read as TIM10 inh 22.0, tim10-1 inh 25.6, Calb FLC -8.6, tim23-1 inh 37.5, SKKanGAS inh 3.5 and PfHsp90 set2 23.3.
C=CCN(C(=O)c1csnn1)C(C(=O)NCc1ccc(F)cc1)c1cccs1 (stereo not drawn) was read as TIM10 inh 10.2, tim10-1 inh -3.0, Calb FLC -1.0, tim23-1 inh 44.0, SKKanGAS inh -2.0 and PfHsp90 set2 -15.0.
Screening O=C(Nc1cc(Cl)ccc1O)C1CC(c2ccccc2Cl)=NO1 (stereo not drawn) returned TIM10 inh 33.2, tim10-1 inh 23.8, Calb FLC -11.1, tim23-1 inh 51.6*, SKKanGAS inh -2.2, PfHsp90 set2 -10.3 and tim23-1 conf 72.8*.
For COc1ccc(C2CC(c3ccc(C(F)(F)F)cc3)=NN2c2ccc(S(N)(=O)=O)cc2)cc1 (stereo not drawn) the results were TIM10 inh 29.5, tim10-1 inh 32.2, tim23-1 inh 50.8*, PfHsp90 set2 -26.9 and tim23-1 conf 13.5.
COc1cccc(CNn2c(-c3cccc(C)c3)nc3ccccc3c2=O)c1O was read as TIM10 inh 19.9, tim10-1 inh 28.1, Calb FLC 2.5, tim23-1 inh 56.9*, SKKanGAS inh 3.0 and tim23-1 conf 44.5*.
O=C(COC(=O)c1n[nH]c2ccccc12)c1cccc(Br)c1 was read as TIM10 inh 13.3, tim10-1 inh 29.8, Calb FLC 23.2, tim23-1 inh 50.4*, SKKanGAS inh 39.2, PfHsp90 set2 -3.0 and tim23-1 conf 39.7*.
Screening CC/C(=N\NC(=O)CNC(=O)/C=C/c1ccc(OC)cc1)c1ccccc1 returned TIM10 inh -1.4, tim10-1 inh 9.7, Calb FLC -4.6, tim23-1 inh 4.0, SKKanGAS inh -10.3 and PfHsp90 set2 -4.1.
For O=C(Nc1scc(-c2ccccc2)c1C(=O)O)c1ccccc1F the results were TIM10 inh 28.9, tim10-1 inh 17.7, Calb FLC 9.1, tim23-1 inh 57.6*, SKKanGAS inh 13.3, PfHsp90 set2 27.5 and tim23-1 conf 54.3*.
Screening CC(C)N(Cc1ccccc1)S(=O)(=O)N(C)C returned TIM10 inh -2.6, tim10-1 inh -9.7, Calb FLC -9.2, tim23-1 inh 76.4*, SKKanGAS inh 0.2, PfHsp90 set2 12.5 and tim23-1 conf 8.2.
